The source of these data is PubChem BioAssay (Tox21).

Assay [1] can be described thus: qHTS assay for small molecule agonists of the p53 signaling pathway (AID 651631; calls by dose curve; also: nearly all actives have a fitted effect of over 15% in size; also: potency is read from the fitted curve at half-maximal effect). The method in brief: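 We treat p53RE-bla HCT-116 cells with compounds for 16 h at 37 °C, add LiveBLAzer B/G FRET substrate for 2 h at room temperature, and measure fluorescence intensity.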
(In general: In qHTS, concentration-response curves come from the screen itself.)

Assay [2] in a line: qHTS assay for small molecules that induce genotoxicity in human embryonic kidney cells expressing luciferase-tagged ATAD5 - cell viability (AID 651634; calls by dose curve; also: nearly all actives have a fitted effect of over 25% in size; also: potency is read from the fitted curve at half-maximal effect). The gist of the method: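 HEK293T cells carrying luciferase-tagged ATAD5, 2,000 cells/well, exposed to compound for 15.5 hr at 37C. Viability read as live-cell protease activity by CellTiter-Fluor fluorescence after 30 min at 37C.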

Assay [3] is described as follows: qHTS assay for small molecule disruptors of the mitochondrial membrane potential - cell viability (AID 720634; calls by dose curve;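 also: human HepG2 liver cancer cells; nearly all actives have a fitted effect of over 20% in size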). The method in brief:
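HepG2 cells, 2,000 per well, attached overnight, then treated 1 hr at 37 C, 5% CO2. Viability read as ATP by CellTiter-Glo luminescence after 30 min at room temperature. Read in the same wells as the m-MPI membrane-potential dye assay.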

Assay [4] in a line: qHTS assay to test for compound auto fluorescence at 535 nm (green) in HepG2 cells (AID 720675).
Assay [5] in a line: qHTS assay to test for compound auto fluorescence at 460 nm (blue) in HEK293 cells (AID 720678). The method in brief:
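Measured: blue fluorescence (Ex 405/Em 460 nm) of compound-treated HEK293 cells, incubated overnight at 37C with 5% CO2 and scaled to triamterene equivalents.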

Assay [6] can be described thus: qHTS assay to test for compound auto fluorescence at 535 nm (green) in HEK293 cells (AID 720680).
Assay [7] can be described thus: qHTS assay to test for compound auto fluorescence at 460 nm (blue) in HEK293 cell free culture (AID 720681). The method in brief:
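Compounds were added to cell-free DMEM with 10% FBS and fluorescence read directly. The blue channel used 405 nm excitation and 460 nm emission, with triamterene as the reference fluorophore.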

Assay [8] in a line: qHTS assay to test for compound auto fluorescence at 535 nm (green) in HEK293 cell free culture (AID 720682). The gist of the method:
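Green-channel intensity (Ex/Em 485/535 nm) was recorded from compound-treated wells containing only DMEM with 10% FBS. Fluorescein provided the equivalency standard.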

Assay [9] is described as follows: qHTS assay to test for compound auto fluorescence at 590 nm (red) in HEK293 cell free culture (AID 720683). The method in brief:
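Cell-free wells of DMEM with 10% FBS received compound, and intrinsic fluorescence was read at excitation/emission 540/590 nm. Values expressed as equivalence to Rose Bengal sodium.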

A short description of assay [10]: qHTS assay to test for compound auto fluorescence at 590 nm (red) in HepG2 cell free culture (AID 720684). The gist of the method:
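Compounds are added to culture medium (MEM, 10% FBS) lacking cells, then fluorescence is read at excitation 540 nm, emission 590 nm, with Rose Bengal sodium as the equivalency standard.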

The nature of assay [11]: qHTS assay to test for compound auto fluorescence at 460 nm (blue) in HepG2 cell free culture (AID 720685). The gist of the method:
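Compound (23 nL) or DMSO pinned into cell-free MEM with 10% FBS; blue fluorescence read at 405/460 nm excitation/emission, expressed as auto-fluorescence equivalency to triamterene.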

Assay [12] in a line: qHTS assay to test for compound auto fluorescence at 535 nm (green) in HepG2 cell free culture (AID 720686).
Assay [13] in a line: qHTS assay to test for compound auto fluorescence at 460 nm (blue) in HepG2 cells (AID 720687). The method in brief: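 HepG2 cells in MEM with 10% FBS, attached overnight at 37 C, were exposed to compound or DMSO for 1 hr at 37 C, 5% CO2. Blue fluorescence was read at 405/460 nm, with triamterene as reference fluorophore.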
The target in assay [14] is Glucocorticoid receptor (Homo sapiens) (UniProt P04150). Kind of assay: qHTS assay to identify small molecule agonists of the glucocorticoid receptor (GR) signaling pathway (AID 720691; active = well fitted activation curve with a large enough effect in the signal ratio in the repeat runs, not every such curve was filed as active; inconclusive = weak or mixed curves, or effect the other way; inactive = no such curve, though single readings can be large or run the other way; the % refers to the signal ratio; also: potency is read from the fitted curve at half-maximal effect). The note with it: GR-bla HeLa, beta-lactamase reporter ratio, 18 h; activation: at 62.4 µM (top of the series) unless noted. The gist of the method:
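GR-bla HeLa cells carrying a GRE-driven beta-lactamase reporter, exposed to compounds for 18 h at 37 C. Reporter activation read as fluorescence after 2 h with LiveBLAzer B/G FRET substrate at room temperature.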

A short description of assay [15]: qHTS assay for small molecule agonists of the p53 signaling pathway - cell viability (AID 651633; calls by dose curve;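 also: p53RE-bla HCT reporter cells with a stable beta-lactamase p53 reporter; nearly all actives have a fitted effect of over 30% in size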). The gist of the method: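 p53RE-bla cells were treated with compound for 16 hours at 37 C. Cytotoxicity was then measured as CellTiter-Glo luminescence after 30 min at room temperature.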
Assay [16] in a line: qHTS assay for small molecule disruptors of the mitochondrial membrane potential (AID 720635). Also: potency is read from the fitted curve at half-maximal effect. The method in brief:
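HepG2 cells exposed to compound 1 hr at 37C, then Mito-MPS dye 30 min. Ratio read of aggregate (540/590 nm) versus monomer (490/535 nm) fluorescence.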

Assay [17] is described as follows: qHTS assay to test for compound auto fluorescence at 590 nm (red) in HepG2 cells (AID 720674). The gist of the method:
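Fluorescence at 590 nm emission following 540 nm excitation was recorded from HepG2 wells one hour after compound transfer, with DMSO-only wells as vehicle and Rose Bengal sodium equivalency as the scale.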

A short description of assay [18]: qHTS assay to test for compound auto fluorescence at 590 nm (red) in HEK293 cells (AID 720679). The method in brief:
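Using HEK293 cells at 2,000 per well, the screen added 23 nL of each compound after cell attachment and incubated overnight (37C, 5% CO2). The plate reader then captured red-label fluorescence, Ex/Em 540/590nm.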

Assay [19] is described as follows: qHTS assay for small molecules that induce genotoxicity in human embryonic kidney cells expressing luciferase-tagged ATAD5 (AID 651632). Also: nearly all actives have a fitted effect of over 15% in size. The gist of the method: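 HEK293T cells carrying luciferase-tagged ATAD5 were given compound or DMSO vehicle and incubated 16 hr at 37C, 5% CO2. Luciferase activity was read after 30 min at room temperature with Amplite; a rise signals genotoxic stress.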

Assay [20] concerns the target Glucocorticoid receptor (Homo sapiens) (UniProt P04150). Kind of assay: qHTS assay to identify small molecule antagonists of the glucocorticoid receptor (GR) signaling pathway (AID 720692; active = well fitted inhibition curve with a large enough effect in the signal ratio in the repeat runs, not every such curve was filed as active; inconclusive = weak or mixed curves, or effect the other way; inactive = no such curve, though single readings can be large or run the other way; the % refers to the signal ratio). The gist of the method: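 GR-bla HeLa cells carrying a GRE-driven beta-lactamase reporter received compound after 4 h plating, then dexamethasone (5 nM final). After 18 h at 37C, the FRET substrate was loaded for 2 h at room temperature and fluorescence read.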

A number with no mark means an inactive call. Calls of active or inactive are those of the source. Unless noted, calls follow the shape of the dose curve; as a rule, active = well fitted curve in the direction sought with a large enough effect in the repeat runs; inconclusive = weak or mixed curves; inactive = no such curve, though single readings can be large; an effect the other way counts as inactive or inconclusive.

Sequence of Glucocorticoid receptor (Homo sapiens) (P04150 whole entry, looked up): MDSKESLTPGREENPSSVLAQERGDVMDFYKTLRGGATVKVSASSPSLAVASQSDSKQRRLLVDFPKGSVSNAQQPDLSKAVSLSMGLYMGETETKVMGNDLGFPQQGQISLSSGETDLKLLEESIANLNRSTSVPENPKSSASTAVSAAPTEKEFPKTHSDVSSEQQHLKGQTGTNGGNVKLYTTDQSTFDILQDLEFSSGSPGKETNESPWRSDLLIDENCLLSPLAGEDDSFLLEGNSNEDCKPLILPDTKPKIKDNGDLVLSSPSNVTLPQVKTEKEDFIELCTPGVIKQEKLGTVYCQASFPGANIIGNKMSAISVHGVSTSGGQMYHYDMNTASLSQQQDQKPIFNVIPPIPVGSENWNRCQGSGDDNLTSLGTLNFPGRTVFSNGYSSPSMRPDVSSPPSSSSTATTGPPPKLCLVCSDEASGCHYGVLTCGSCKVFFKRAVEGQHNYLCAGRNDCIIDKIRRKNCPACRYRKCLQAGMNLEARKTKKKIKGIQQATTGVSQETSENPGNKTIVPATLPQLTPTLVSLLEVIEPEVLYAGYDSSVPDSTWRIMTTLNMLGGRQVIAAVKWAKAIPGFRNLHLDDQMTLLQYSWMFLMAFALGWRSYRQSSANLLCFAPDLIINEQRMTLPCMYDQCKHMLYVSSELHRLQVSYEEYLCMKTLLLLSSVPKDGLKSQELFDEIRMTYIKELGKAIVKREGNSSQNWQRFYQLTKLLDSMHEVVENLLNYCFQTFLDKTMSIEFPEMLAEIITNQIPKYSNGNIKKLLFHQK

On to `CCN(CC)CCNc1ccc(CNC=O)c2sc3ccc(OC)cc3c(=O)c12`, for which the Potency was 6.86 µM (active) in assay [1], 4.86 µM (active) in assay [2] and 49 µM [inconclusive] (active) in assay [14]. Moreover, the Potency result in assay [3], in assay [4], in assay [9], in assay [10] and in [12] was “inactive” in each case. In addition, the result in assay [5], in assay [6], in [7], in [8], in assay [11] and in assay [13] was inactive.
For the compound `O=C(OCCc1ccccc1)c1ccccc1`, the Potency result in assay [1], in [15], in assay [2], in assay [3], in assay [16] and in assay [17] was “inactive” throughout. The Potency result in assay [4], in [18], in assay [9], in assay [10], in assay [12] and in [14] was “inactive” each time. Further, the compound was classed as inactive in [5], in assay [6], in [7], in [8] and in [13].
With `CC(C)(C)OCC1CO1` (configuration not stated), the Potency result in assay [19], in assay [15], in assay [2], in assay [3], in [16] and in assay [17] was “inactive” in each case. For the same compound, the Potency entry in assay [4], in assay [9], in assay [10] and in assay [12] was “inactive” throughout. The compound was classed as inactive in [5], in [6], in assay [7], in assay [8], in assay [11] and in [13].
`C1CCCNCCC1`: the Potency result in [19], in assay [15], in assay [2], in assay [3], in assay [16] and in assay [17] was “inactive” in each case. Also, the Potency result in [4], in assay [18], in [9], in [10] and in assay [12] was “inactive” in each case. Moreover, the call in assay [5], in assay [6], in assay [7], in [8], in assay [11] and in assay [13] was inactive.
For `CC(=O)c1cccc([N+](=O)[O-])c1`, the Potency entry in [1], in [15], in [3], in assay [16], in assay [17] and in assay [4] was “inactive” throughout. The Potency result in [18], in assay [9], in assay [10], in [12] and in assay [14] was “inactive” in each case. For the same compound, the call in [5], in [6], in assay [7], in assay [8], in assay [11] and in [13] was inactive.
As for `CCO[Si](CCCCl)(OCC)OCC`, the Potency entry in assay [19], in assay [15], in [2], in assay [3], in [17] and in [4] was “inactive” each time. Besides, the Potency entry in [18], in [9], in [10], in assay [12], in [14] and in [20] was “inactive” in each case. In assay [16], the Potency was 48.1 µM (active). The outcome in assay [5], in [6], in assay [7], in [8] and in assay [13] was inactive.
In the case of `COCC(C)OC(C)=O` (configuration not stated), the Potency entry in assay [19], in assay [15], in assay [2], in assay [3], in [16] and in assay [17] was “inactive” throughout. Besides, the Potency result in [4], in [18], in assay [10], in assay [12], in assay [14] and in assay [20] was “inactive” throughout. The call in assay [5], in assay [6], in [7], in [8], in [11] and in assay [13] was inactive.
